Screens deposited in PubChem by several laboratories.
Compounds with a hit are over-represented: about 1.3% of the library has one in this group of screens.
MCL1 BIM primary: MCL1-BIM-BH3 interaction inhibition (human); GST-MCL1 / FITC-Bim-BH3 fluorescence polarization; actives 0.68% (n = 320,000); Q07820; inhibition, % at 10.9 µM;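 active = inhibition above the mean inhibition of all tested compounds plus 3 SD, set per campaign, cut at about 40% in these data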;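 also: 0% = DMSO wells and 100% = unlabeled Bim-BH3 peptide control; higher means more loss of mP so more displacement of Bim peptide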
Target sequence (Q07820 whole entry, looked up): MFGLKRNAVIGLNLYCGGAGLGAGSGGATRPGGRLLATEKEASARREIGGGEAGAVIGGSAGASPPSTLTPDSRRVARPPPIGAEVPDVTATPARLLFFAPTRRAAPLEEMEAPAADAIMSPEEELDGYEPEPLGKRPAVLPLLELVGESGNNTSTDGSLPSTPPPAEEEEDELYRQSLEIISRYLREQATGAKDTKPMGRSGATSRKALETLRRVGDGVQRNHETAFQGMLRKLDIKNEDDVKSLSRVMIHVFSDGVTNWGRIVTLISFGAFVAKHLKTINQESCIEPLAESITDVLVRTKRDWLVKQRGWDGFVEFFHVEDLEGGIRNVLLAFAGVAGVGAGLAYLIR
MEX-5 binding: C. elegans MEX-5 TCR-2 RNA binding activity; activity score (negative = inhibition of binding), % at 10 µM; AID 1832; MEX-5/FITC-TCR2 RNA binding, fluorescence polarization; stronger effect = lower value; Q9XUB2; actives 0.38% (n = 300,000);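 active = inhibition past about -25% in most replicates, and total fluorescence under double the plate's negative control median, limit read from the data; inconclusive = replicates evenly split on the limit, or fluorescence at least double controls; inactive = too little inhibition in most replicates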;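 also: 0% = DMSO and -100% = 5 µM competing unlabeled TCR2 RNA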
GLD-1 RNA inh: GLD-1-TGE RNA interaction inhibition (C. elegans). Q17339. purified GLD-1 + fluorescein TGE RNA, fluorescence polarization. inhibition, % at 5.96 µM. actives 0.44% (n = 320,000). AID 2280;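 active = percent inhibition above a per-plate cutoff, the plate mean of test compounds plus 3 SD, cut at about 30% in these data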;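 also: 0% = DMSO wells with GLD-1 and probe and 100% = wells lacking GLD-1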
Bcl-xL primary: Bcl-xL (human) inhibition; actives 0.7% (n = 320,000); inhibition, % at 10.9 µM; Q07817; GST-Bcl-xL / FITC-Bim BH3 peptide fluorescence polarization;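 active = inhibition above the mean of all tested compounds plus 3 SD, cutoff set per campaign, cut at about 30% in these data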;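 also: 0% = DMSO wells and 100% = unlabeled Bim-BH3 peptide competitor; inhibitors lower millipolarization by displacing the labeled peptide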
EBV gp42 block: EBV gp42 inhibition. actives 0.42% (n = 220,000). inhibition, % (tested at 21.74 µM). Fluorescence polarization binding assay, mP read-out. AID 1085; in the data active = inhibition above about 50%
Target sequence (Q1HVG2 whole entry, looked up): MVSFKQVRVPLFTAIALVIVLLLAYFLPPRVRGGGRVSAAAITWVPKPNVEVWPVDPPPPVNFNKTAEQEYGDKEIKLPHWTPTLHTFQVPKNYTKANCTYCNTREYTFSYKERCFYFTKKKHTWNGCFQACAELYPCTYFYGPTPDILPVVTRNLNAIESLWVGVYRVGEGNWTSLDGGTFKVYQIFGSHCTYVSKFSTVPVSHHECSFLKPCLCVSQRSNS
Numbers without * were called inactive; ? = inconclusive; nt = not tested or not shown.

SMILES | MCL1 BIM primary | MEX-5 binding | GLD-1 RNA inh | Bcl-xL primary | EBV gp42 block
NS(=O)(=O)c1ccc(NC(=O)COC(=O)c2cn(-c3ccccc3)nc2-c2ccc(F)cc2)cc1 | -5 | -30* | 9 | 2 | -2
CN1CCCc2cc(C=O)ccc21 | 30 | -6 | 4 | 31* | -6
Cc1cc2ncn(/N=C/c3ccc([N+](=O)[O-])s3)c2cc1C | -42 | -1 | -1 | -18 | -38
COc1ccc(N2CCN(C(=O)COC(=O)COc3cccc(C(F)(F)F)c3)CC2)cc1 | 2 | nt | 8 | 7 | nt
O=C/C(=C\Nc1ccccn1)c1nc2ccccc2o1 | 0 | -37* | -8 | 5 | -25
CN(CC(=O)Nc1ccc(F)cc1)C(=O)CN1C(=O)c2cccc([N+](=O)[O-])c2C1=O | 5 | nt | -3 | 8 | nt
O=C(O)/C(=C\c1ccc(Cl)c([N+](=O)[O-])c1)c1ccc(S(=O)(=O)N2CCCCC2)s1 | 15 | -3 | 2 | 15 | -2
CCCCn1nc(-c2ccccc2)c2nc3ccccc3nc21 | 20 | ? | 9 | 24 | 154*
CC1=NOC(=O)/C1=C\c1ccc(-c2cc(Cl)ccc2Cl)o1 | 6 | -2 | 1 | 3 | 95*
CCOC(=O)C(=O)Cc1nc2ccccc2s1 | -6 | 6 | 46* | -8 | -10
COC(=O)/C(C#N)=C/c1c(Oc2cc(C)cc(C)c2)nc2c(C)cccn2c1=O | -3 | -41* | 3 | 1 | -5
COc1cc2c(cc1OC)C(c1ccc(-c3ccc(Cl)c(Cl)c3)o1)=NCC2 | -2 | -35* | 3 | 3 | 7
CS(=O)(=O)n1nc(-c2ccc(Cl)cc2)nc1SCc1ccccc1 | -3 | 1 | 6 | -2 | 87*
Cc1cc(Cl)c(S(=O)(=O)N2CCN(c3ccccn3)CC2)cc1OCC(=O)NC1CCCCC1 | -1 | 1 | 0 | 2 | -4
Cc1oc(-c2ccccc2)cc1C(N)=O | 7 | 3 | 7 | 10 | -14
NS(=O)(=O)c1ccc(Sc2nc3ccccc3s2)c([N+](=O)[O-])c1 | 3 | -3 | 6 | 2 | 0
CCOC(=O)NC(NC(=O)OCC)C(=O)c1ccc(F)cc1 | 4 | 2 | 1 | 3 | -17
COC/C=C/C1=CC2=CC(=O)C(C)(OC(=O)c3cnc4ccccc4n3)C(=O)C2=CN1CCc1ccccn1 (centres undefined) | 55* | -15 | 32* | 52* | nt
CCN(C(=O)Cn1c(=O)oc2ccccc21)c1ccc(C)c(C)c1 | -2 | 0 | 8 | 4 | nt
CCCCOc1ccc(Nc2cc(Cl)ccc2C(=O)O)cn1 | 36 | -7 | 17 | 37* | 11
CC1=CN2C(=N)/C(=C/c3ccc([N+](=O)[O-])o3)C(=O)N=C2S1 | 31 | 0 | 12 | 35* | 4
NC(=O)c1ccc(NC(=O)CSc2nc3ccccc3c(=O)n2CCCN2CCOCC2)cc1 | -3 | nt | -6 | -3 | nt
CCOC(=O)/C(C#N)=C/c1c(N2CCCCCC2)nc2ccccn2c1=O | -4 | -1 | -9 | -2 | nt
CCN(CC)c1ccc2cc(C#N)c(=O)oc2c1 | -25 | -57* | -39 | -12 | 29
O=C(CN1C(=O)CC(c2ccccc2)S(=O)(=O)c2ccccc21)N1CCCCC1 (centres undefined) | 1 | -2 | -2 | 10 | -8
SMILES | MCL1 BIM primary | MEX-5 binding | GLD-1 RNA inh | Bcl-xL primary | EBV gp42 block
COc1cc2c(cc1OC)C(c1ccccc1F)NCC2 (centres undefined) | 13 | 0 | 5 | 5 | nt
O=C(OCCN1C(=O)c2cccc3c(N4CCOCC4)ccc(c23)C1=O)c1cc(Cl)cc(Cl)c1 | nt | nt | nt | nt | 132*
COc1ccc(-c2sc(Nc3ccc(F)c(F)c3F)nc2CCC(=O)NN)cc1 | 2 | 1 | 4 | -2 | nt
CCOC(=O)c1c(NC(=O)CSc2ncnc3[nH]ncc23)sc2c1CCC(C)C2 (centres undefined) | -8 | 3 | 1 | -2 | -22
CN(Cc1ccccc1)c1ccc(S(=O)(=O)N2CCC(C(=O)O)CC2)cc1[N+](=O)[O-] | -4 | -1 | 0 | 2 | 1
Cc1nc2ccccc2n1/N=C/c1ccc([N+](=O)[O-])s1 | 7 | -76* | 8 | 32* | -20
Cc1cccc(N2CCN(C(=O)Cc3cn(C)c4ccccc34)CC2)c1C | 44* | 0 | 18 | 48* | 38
c1ccc(CCn2nnnc2CN2CCCc3ccccc32)cc1 | 42* | -6 | 5 | 42* | 11
Cc1cc[n+](-c2[nH]c(=O)sc2/C=N/N=C(\[O-])c2ccncc2)cc1 | 49* | -23 | 20 | 38* | nt
CCC12CCCN3CCc4c(n(c5ccccc45)C(O)(C(=O)OC)C1)C32 (centres undefined) | 27 | -13 | 19 | 31* | -2
Fc1ccc(-c2ccnc3nc(N4CCN(c5ccccc5)CC4)nn23)cc1 | 10 | 0 | 11 | 7 | -3
CC(NC(=O)Nc1cccc(Cl)c1)C(c1cccs1)N1CCCC1 (centres undefined) | 0 | 0 | 5 | 6 | -10
Cc1c(S(=O)(=O)c2ccccn2)c(N)n(Cc2ccccc2Cl)c1C | 26 | -4 | 11 | 21 | -1
COc1c(C(=O)Nc2ccc(Br)cn2)ccc2ccccc12 | 0 | 3 | 5 | 57* | nt
COC(=O)CCC(=O)OC1(C)C(=O)C=C2C=C(C3CC3)N(CCCCO)C=C2C1=O (centres undefined) | 19 | 1 | 16 | 22 | -2
CN1c2cccc3cccc(c23)N(C)C1(C)C | 7 | 1 | -6 | 10 | -20
CCN1CCN(C(=S)NC(C)c2ccccc2)CC1 (centres undefined) | 8 | 3 | -2 | 9 | -10
CCOC(=O)c1c(-c2ccccc2)csc1NC(=O)/C(C#N)=C/c1ccc(OC)c(OC)c1 | -11 | -43* | -9 | -7 | -29
O=C(COC(=O)c1cnccn1)Nc1ncc(Cl)cc1Cl | 33 | -7 | 22 | 34* | nt
O=C(NCC1CCOCC1)C1CCC(=O)N(Cc2cccc(C(F)(F)F)c2)C1 (centres undefined) | 3 | -1 | 8 | 1 | nt
N=c1c(C(=O)NC2CCCCC2)cc2c(=O)n3ccccc3nc2n1CCc1ccccc1 | 7 | -26* | 1 | 11 | nt
CCN(CC)S(=O)(=O)c1cccc(C(=O)OCC(=O)NCc2ccccc2OC)c1 | -1 | 0 | 5 | -1 | nt
CCNc1nn2ccccc2c1/C=C(\C#N)C(=O)OCC | -1 | -63* | 14 | 4 | -14
Cc1ccc(CNC(=O)c2ccc(NS(=O)(=O)c3cccs3)cc2)cc1 | -4 | 1 | -6 | 1 | nt
O=C(c1ccccc1)[C@@H]1[C@@H](C(=O)c2ccc(F)cc2)[C@@]2(C(=O)Nc3ccccc32)[C@H]2c3ccccc3C=CN12 | 28 | 1 | 25 | 33* | -45
O=C(O)C1Sc2[nH]c(=O)sc2C2c3cc(Cl)ccc3OC(=O)C12 (centres undefined) | 13 | -8 | 10 | 15 | -4
